Source: PubChem (National Center for Advancing Translational Sciences (NCATS))
Only some compounds are listed: those with a hit (about 5.9% of all), similar ones and a draw of the others.
TrxR1 inh = qHTS Assay for Inhibitors of Mammalian Selenoprotein Thioredoxin Reductase 1 (TrxR1): qHTS; recombinant rTrxR1, NADPH fluorescence consumption, selenite substrate; Potency, µM (top dose mostly 114 µM), for inactives: top-dose activity change, negative = inhibition, most hits filed as inhibitors; hit rate 1% among 390,000; AID 588453, 2011; note: potency is the fitted concentration of half-maximal effect; nearly all actives have a fitted effect of over 65% in size
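Rat TrxR1 (90 nM in the dispensed reagent) was pre-reduced with 400 uM NADPH for 5 min at room temperature, then incubated with compound for 15 min. After 400 uM selenite was added, NADPH fluorescence (Ex 340/Em 450 nm) was followed for 8 min.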
FBPA coupling cs = qHTS Assay for Inhibitors of Fructose-1,6-bisphosphate Aldolase from Giardia Lamblia: Coupling assay counterscreen; coupling enzyme system counterscreen, AmpLite Red fluorescence; activity change, negative = inhibition, % at 58.2 µM, hits read low; hit rate 0.67% among 290,000; AID 2472, 2010; in the data active = activity change below about -30%
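Compounds tested against the coupling enzymes alone at 57.5 uM final; readout was AmpLite Red fluorescence (525/598 nm) after 20 min at RT.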
Gal4-VP16 FLuc = VP16 counterscreen qHTS for inhibitors of ROR gamma transcriptional activity | Drosophila S2 Gal4-VP16 UAS-luciferase, luminescence, 20 h | Potency, µM (titrated, usually from 53.6 µM), for the others: top-dose activity, negative = inhibition, usual class: inhibitors | hit rate 3.5% among 310,000;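 note: Gal4-VP16 expression switched on by copper sulfate through the metallothionein promoter; potency is the fitted concentration of half-maximal effect; nearly all actives have a fitted effect of over 50% in size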
TrxR1 substrate = qHTS Assay for Substrates of Mammalian Selenoprotein Thioredoxin Reductase 1 (TrxR1): qHTS; Potency, µM (titrated, usually from 114 µM), inactives show top-dose activity change, negative = substrate turnover; purified TrxR1 substrate turnover, NADPH consumption readout; AID 588456, 2011; Thioredoxin reductase 1, cytoplasmic (Rattus norvegicus), O89049; hit rate 0.01% among 390,000; note: potency is the fitted concentration of half-maximal effect; nearly all actives have a fitted effect of over 50% in size
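Rat TrxR1, dispensed at 90 nM, was prereduced with 400 uM NADPH (final) for 5 min at ~22 deg C, then incubated with compound 15 min before 400 uM selenite. A first-read NADPH fluorescence drop versus no-compound background flagged substrates.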
RORgamma inh = qHTS for inhibitors of ROR gamma transcriptional activity. Nuclear receptor ROR-gamma (Mus musculus), P51450. Drosophila S2 Gal4-RORgamma UAS-luciferase reporter, 20 h. Potency, µM (doses to about 53.6 µM), without a hit: at the highest dose activity change, negative = inhibition, actives largely listed as inhibitors. hit rate 5.4% among 310,000; note: potency is the fitted concentration of half-maximal effect; nearly all actives have a fitted effect of over 60% in size
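Read-out: Photinus luciferase luminescence; inhibitors lower reporter signal. Insect Schneider cells with Gal4-ROR gamma fusion under metallothionein promoter, UAS reporter; 700 uM final copper sulfate induction, 20 hr, ambient temperature.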
GALK inhibitor = qHTS Assay for Inhibitors of Human Galactokinase (GALK); Potency, µM (series often up to 57.5 µM), for the others: at the top dose activity change, negative = inhibition, actives largely listed as inhibitors; hit rate 0.007% among 270,000; Purified GALK, Kinase-Glo residual ATP luminescence; note: potency is the fitted concentration of half-maximal effect
Target sequence (P51570 whole entry, looked up): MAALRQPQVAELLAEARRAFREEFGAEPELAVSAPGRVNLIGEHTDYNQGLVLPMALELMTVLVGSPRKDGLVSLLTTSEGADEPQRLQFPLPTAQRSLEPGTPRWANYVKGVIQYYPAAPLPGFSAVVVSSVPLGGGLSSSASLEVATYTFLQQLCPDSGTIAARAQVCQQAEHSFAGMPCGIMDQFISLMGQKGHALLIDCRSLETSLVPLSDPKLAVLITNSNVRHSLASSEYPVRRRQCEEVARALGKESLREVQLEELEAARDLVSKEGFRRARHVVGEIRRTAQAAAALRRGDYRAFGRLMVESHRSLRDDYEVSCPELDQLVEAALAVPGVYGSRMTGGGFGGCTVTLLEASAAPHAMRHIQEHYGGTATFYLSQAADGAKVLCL
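The enzyme phosphorylates galactose (100 uM) using ATP (35 uM); inhibition is detected as higher residual ATP, quantified by bioluminescence after 1 h reaction at room temperature, pH 8.0.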
Starred values were filed as active, the others as inactive; u = inconclusive; x = no result shown; [ ] = another dose, or the depositor's remark. Unless noted, calls come from the whole dose curve; as a rule, active = well fitted curve in the direction sought with a large enough effect; inconclusive = small, poorly fitted or top-dose-only effect, or another doubt; inactive = no such curve, though single readings can be large; an effect the other way counts as inactive or inconclusive. % is set by controls: 0 for no effect and ±100 for the full control effect.

SMILES | TrxR1 inh | FBPA coupling cs | Gal4-VP16 FLuc | TrxR1 substrate | RORgamma inh | GALK inhibitor
O=[N+]([O-])c1ccc(NN=Cc2ccc(O)cc2O)nc1 | 4%[2.29 µM] | x | x | -1%[2.29 µM] | x | x
CCOc1ccc(-c2nnc(-c3ccccc3)o2)cc1 | 12% | 2 | u | 42% | 10µM* | 1%
Cc1cc(C(=O)CCl)c(C)n1CCc1ccc(F)cc1 | u | -1 | -86% | -12%[57.1 µM] | u | 1%
CC(C)NCC(O)(c1ccc(Cl)cc1)c1ccc(Cl)cc1 | 14% | 4 | 5% | 6% | -14% | 1%
COc1ccccc1/C=N/NC(=O)COCC(=O)N/N=C/c1ccccc1OC | 0%[57.1 µM] | -13 | -5% | -7% | -3% | -2%
COc1ccc(F)c(-c2nc(CN3CCN(C(=O)c4ccco4)CC3)c(C)o2)c1 | u | x | 2% | -15% | -22% | 2%
COc1ccccc1NS(=O)(=O)c1cc(NC(=O)c2ccc(Cl)nc2)ccc1Cl | -6% | -3 | 20µM* | -7% | 16% | 1%
Cc1[nH]n(-c2ccccc2)c(=O)c1C=Nc1cccc2cccnc12 | -17% | -7 | 0.63µM* | -23% | 0.63µM* | 1%
Cn1c(=O)c([N+](=O)[O-])c(Cl)c2ccccc21 | 2.2µM* | 1 | 13µM* | 8%[57.1 µM] | 10µM* | 1%
O=C(Nc1ccc(F)cc1)c1cc(S(=O)(=O)Nc2ccc(F)cc2)cs1 | u | 1 | -20% | -9% | u | 2%
OCCN(CC#CC(O)(c1ccccc1)c1cccc(F)c1)CCO (configuration not stated) | 1%[57.1 µM] | -2 | -6% | -6% | 19% | 2%
N/C(=N\c1nc(CSc2ccc(Cl)cc2)cc(=O)[nH]1)Nc1ccccc1C(F)(F)F | -5% | 2 | -6% | -11% | 15% | 1%
C1CCCCCC(=NNc2nn[nH]n2)CCCCC1 | 19%[57.1 µM] | -22 | -1% | 4%[57.1 µM] | 2% | -1%
CC(=O)Nc1ccc(NC(=O)CSc2nnc(NC(=O)Cc3ccc(F)cc3)s2)cc1 | 9% | x | -6% | 6% | -2% | -2%
CCCCOc1ccc2c(c1)C(=O)c1cc(O)ccc1-2 | 31% | 3 | u | -1%[57.1 µM] | 8.9µM* | 8%
Cc1cccc(C(=O)N=c2c(C#N)cc3c(=O)n4cccc(C)c4nc3n2Cc2ccco2)c1 | 6.3µM* | 2 | -8% | 106% | -16% | 1%
Fc1ccc(Nc2nc(N3CCOCC3)nc(N3CCOCC3)n2)cc1 | 9% | x | -10% | -4% | -7% | 5%
O=C(CSCSCC(=O)Nc1ccc2c(c1)OCO2)Nc1ccc2c(c1)OCO2 | 18% | 0 | 2% | -7% | u | 5%
CCOc1ccc(NC(=S)NC(=O)c2ccco2)cc1 | u | 12 | u | -9% | 6.3µM* | 5%
Cc1cccc(-n2cc(CN3CCN(Cc4nccn4C)CC3)c(-c3cccc(F)c3)n2)c1 | 13% | 0 | u | 4% | 11µM* | 1%
COc1ccc(/C=N/Nc2ccc(C(=O)O)cc2)cc1OC | -12% | -1 | 0.45µM* | -11% | 1.6µM* | -3%
O=C(Nc1nc2cc3c(cc2s1)OCCO3)c1ccncc1 | 11%[57.1 µM] | -4 | -21% | 4%[57.1 µM] | -30% | 10%
